Only some compounds are listed: those with a hit (about 6.2% of all), similar ones and a draw of the others.
Luc counter – Counterscreen for Luciferase (Kinase-Glo TM) Inhibition | Luciferin 4-monooxygenase (Photuris pensylvanica), Q27757 | Kinase-Glo luciferase, ATP luminescence, 8 min | Potency, µM (series often up to 38.3 µM), actives largely listed as inhibitors | actives 0.28% (n = 200,000) | AID 1379, 2008; further: nearly all actives have a fitted effect of over 60% in size
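Recombinant Kinase-Glo luciferase, 10 uM ATP (linear range), luciferin; imidazole pH 7.2 / KCl / MgCl2 / Tween / BSA buffer; 8 min RT; luminescence.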
Gal4-VP16 FLuc – VP16 counterscreen qHTS for inhibitors of ROR gamma transcriptional activity. AID 2546, 2010. Drosophila S2 Gal4-VP16 UAS-luciferase, luminescence, 20 h. actives 3.5% (n = 310,000). Potency, µM (series often up to 53.6 µM), actives largely listed as inhibitors;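 further: Gal4-VP16 expression switched on by copper sulfate through the metallothionein promoter; nearly all actives have a fitted effect of over 50% in size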
RORgamma inh – qHTS for inhibitors of ROR gamma transcriptional activity; Nuclear receptor ROR-gamma (Mus musculus), P51450; actives 5.4% (n = 310,000); Drosophila S2 Gal4-RORgamma UAS-luciferase reporter, 20 h; Potency, µM (top dose mostly 53.6 µM), hits mostly inhibitors; further: nearly all actives have a fitted effect of over 60% in size
Target sequence (P51450 whole entry, looked up, the tested form may be a part): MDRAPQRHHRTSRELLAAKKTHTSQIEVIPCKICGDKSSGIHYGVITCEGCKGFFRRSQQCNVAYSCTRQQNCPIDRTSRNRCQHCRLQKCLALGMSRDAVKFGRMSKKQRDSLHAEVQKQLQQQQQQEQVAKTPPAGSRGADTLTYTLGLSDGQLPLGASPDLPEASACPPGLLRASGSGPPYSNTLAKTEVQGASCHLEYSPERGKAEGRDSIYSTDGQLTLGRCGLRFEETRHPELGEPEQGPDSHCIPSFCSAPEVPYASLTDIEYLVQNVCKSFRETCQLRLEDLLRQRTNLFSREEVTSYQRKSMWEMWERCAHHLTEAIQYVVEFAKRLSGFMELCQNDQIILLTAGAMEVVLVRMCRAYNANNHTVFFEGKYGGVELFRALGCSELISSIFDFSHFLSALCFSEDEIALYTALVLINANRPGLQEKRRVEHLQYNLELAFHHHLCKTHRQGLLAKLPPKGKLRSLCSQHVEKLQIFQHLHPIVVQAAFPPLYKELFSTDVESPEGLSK
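Schneider cells (Drosophila), stable Gal4 DBD–ROR gamma + UAS-luc; 1 hr cmpd preincubation; Cu2+ induction 700 uM final; 20 hr ambient; luminescence.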
Hits are given with their value; – = inactive; ? = inconclusive; · = not tested or not shown; ! = a repeat was not active; [ ] = another dose, or the depositor's remark. The call rests on the fitted dose curve; in most records, active means well fitted curve in the direction sought with a large enough effect; inconclusive means small, poorly fitted or top-dose-only effect, or another doubt; inactive means no such curve, though single readings can be large; an effect the other way counts as inactive or inconclusive.

SMILES	Luc counter	Gal4-VP16 FLuc	RORgamma inh
CN(C)c1ccc(/C=C/c2ccc3ccccc3n2)cc1	·	2.82µM	3.98µM
COC(=O)N1C2CC(=O)O[C@@H]3c4cc5c(cc4[C@]1(C)[C@@]3(Br)c1ccccc12)OCO5	–[7.66 µM]	·	·
Cc1cc(=O)[nH]c(N/N=C/c2c(C)nn(-c3ccc(F)cc3)c2Cl)n1	–	–	–
COc1ccc(NC(=O)c2ccccc2)c([N+](=O)[O-])c1	–	–	?
N=c1c(C(=O)NCCN2CCOCC2)cc2c(=O)n3ccccc3nc2n1CCCN1CCOCC1	·	–	–
CC(C)C[C@@H](CC(=O)N[C@H](CC(=O)N[C@@H]1CCCC[C@H]1C(=O)N[C@H](CC(=O)N[C@@H](CCC(=O)O)CC(=O)O)Cc1ccccc1)C(C)C)NC(=O)[C@@H]1CCCC[C@H]1N	–	–	–
Cc1cc(=O)[nH]c(N/N=C/CCc2ccccc2)n1	–	–	?
C/C(=N\Nc1cccc2cccnc12)c1ccc(C)cc1	–	?	?
CCOC(=O)C1C(C(=O)OC)=C(C2=CCCCC2)c2ccccc2N1S(=O)(=O)C(F)(F)F (stereo not given)	–	–	–
COc1cc(SC)ccc1C(=O)Nc1ccccc1	–	–	–
O=C(Nc1ccccc1Cl)C1Cc2ccccc2O/C1=N\O (stereo not given)	·	–	–
COCCn1c(C)cc(/C=C2\NC(=S)N(C)C2=O)c1C	–	?	?
N[C@H](C(=O)O)[C@H](N)C(=O)O	–[7.66 µM]	·	·
COC(=O)CC1c2ccccc2C=C(C2CC2)N1C(=O)OC (stereo not given)	–	–	–
O=c1c(Cl)c(N2CCCCC2)cnn1-c1nc2ccccc2[nH]1	1.58µM	1.26µM	0.891µM
N#Cc1ccsc1NC(=O)c1cccc(-n2cnnn2)c1	·	–	?
COC(=O)c1ccc(S(=O)(=O)N2CCC(C(N)=O)CC2)n1C	·	–	–
O=[N+]([O-])c1cccc(/C=N/Nc2nccnc2Cl)c1	10µM	–	–
C/C(=N\Nc1ccc2nncn2n1)c1ccccn1	·	?	8.9µM
Cc1cc(Cl)c(OCCCNCc2ccccc2)c(Br)c1	–	–	–
COc1cc(/C=N/n2c(C3CCCCC3)n[nH]c2=S)cc(Br)c1O	·	–	–
O=C(N/N=C/c1c(O)ccc2ccccc12)c1cccnc1	·	13µM	10µM
O=[N+]([O-])c1cc(C(F)(F)F)ccc1NCC1CCCO1 (stereo not given)	·	–	–
COc1cccc(/C=N/Nc2cc(N3CCOCC3)ncn2)c1O	·	11.2µM	11.2µM
O=C(N/N=C/c1cc([N+](=O)[O-])ccc1O)c1cccc2cc[nH]c12	·	3.5µM	1.4µM
SMILES	Luc counter	Gal4-VP16 FLuc	RORgamma inh
CCOC(=O)N1CCC(N2C(=O)c3ccc(C(=O)Nc4ccc(OC)c(OC)c4)cc3C2=O)CC1	·	–	–
O=S(=O)(Nc1ccc2cn[nH]c2c1)c1ccc(Cl)s1	–	–	–
O=C(CCC(=O)Nc1ccccc1)N/N=C/c1ccc2c(c1)OCO2	·	–	–
O=c1cc(-c2ccc(Cl)cc2)oc(=O)[nH]1	·	–	–
CC1=CCC2CC1C2(C)C (stereo not given)	·	–	–
COc1cc(C=C(C(C)=O)C(C)=O)ccc1O	–	–	–
CCN(CC)S(=O)(=O)c1ccc(N/N=C/c2cc(OC)c(OC)cc2OC)nc1	–	–	–
COc1ccc(-n2nc(C(=O)NCC(=O)N3CCN(c4cccc(Cl)c4)CC3)c3ccccc3c2=O)c(OC)c1	·	–	?
Cc1ccc(/C=C2/C(=O)c3ccc(C(=O)O)cc3C2=O)o1	–	?	–
CC1SCC(=O)N(CC(=O)NCCc2ccccc2)C1=O (stereo not given)	–	–	–
CCCCC(=O)Nc1cccc(NC(=S)NC(=O)C(C)C)c1	–	–	–
O=C(Nc1cc(S(=O)(=O)N2CCOCC2)ccc1N1CCOCC1)c1ccc(Cl)nc1	·	–	–
CCNC(=S)N/N=C(\C)c1cc2ccccc2o1	–	7.94µM	3.55µM
CC(C)(C)c1csc(N/N=C/c2ccc(O)cc2)n1	·	1µM	0.562µM
CNC(=O)Nc1ccccc1C(=O)Nc1ccccc1	·	–	–
CCNC(=S)NNc1nnc(-c2ccccc2)c(-c2ccccc2)n1	·	?	13µM
CCn1ncc(Cl)c1C(=O)NC(=S)Nc1ccccc1Br	·	8.9µM	8.9µM
O=C(NNS(=O)(=O)c1ccc2ccccc2c1)NC1CCCCC1	–	–	–
CCC(=O)Nc1ccc(-c2ccc(N3CCC(C)CC3)nn2)cc1	·	?	3.55µM
O=C(CNC(=S)NC(=O)c1ccccc1)c1ccccc1	–	?	11µM
O=C1c2ccccc2NC2(CCCC2)N1O	–	–	–
O=C(N/N=C/c1c(O)ccc2ccccc12)c1ccc(Br)o1	·	2.8µM	3.2µM
CN1CCN(c2ncc3nc(-c4cn(C)c5ccccc45)c(=O)n(Cc4cccs4)c3n2)CC1	·	?	–
CCN1CCN(CC(=O)N2CCCC(C(=O)c3ccc(Oc4ccccc4)cc3)C2)CC1 (stereo not given)	–	?	7.9µM
Cc1ccccc1-c1cn(-c2ccccc2)c(=S)[nH]1	·	10µM	3.16µM
SMILES	Luc counter	Gal4-VP16 FLuc	RORgamma inh
CCn1c(C(=O)N2CCCC(C(=O)NCCCc3ccccc3)C2)cc2sccc21 (stereo not given)	–	11.2µM	?
Nc1ccccc1N=c1ssnc1Cl	–	–	–
COc1ccc2c(c1)c1c(C)c3cnccc3c(C)c1n2CCCN	–[7.66 µM]	·	·
Cc1cccc(C(=O)NC2CC3CCCC(C2)N3Cc2ccccc2)c1 (stereo not given)	·	–	–
CCCN1CCC(=O)N(C(CSc2ccc(OC)cc2)CC(C)C)CC1 (stereo not given)	·	–	–
Cc1cccnc1NC(=S)Nc1ccc(F)cc1F	–	?	6.3µM
COC(=O)c1c(C)oc(C)c1S(=O)(=O)NCc1ccco1	·	–	–
Cc1cc2[nH]c(=O)c(=O)[nH]c2cc1S(=O)(=O)NCc1ccccc1	·	–	–
Cc1cccc(CNc2nc(-c3ccc(C(=O)N(C)C)cc3)nc3ccccc23)c1	–	–	?
O=C(CSCc1ccccc1)N1CCN(c2ccc(F)cc2)CC1	–	–	?
N[C@@H](C(=O)O)c1ccc(O)c(C(=O)O)c1	–	–	–
COC(=O)CCCNC(=O)c1ccccn1	–	–	–
CC1(C)CC2CC(C)(CN2C(=S)NC(=O)c2ccccc2Cl)C1 (stereo not given)	·	1µM	1.3µM
COc1ccc(NS(=O)(=O)c2cc(NC(=O)c3cccc(OCc4c(C)noc4C)c3)ccc2OC)cc1	–	–	–
S=c1[nH]nc(C2CCCCC2)n1/N=C/c1cccc(Br)c1	·	–	2µM
COc1ccc(N(C)C(=O)Cc2c(C(=O)O)n(C)c3ccccc23)c(OC)c1	·	–	–
Cc1ccc(NC(=S)NNC(=O)c2ccc(N3CCOCC3)c([N+](=O)[O-])c2)cc1Cl	–	13µM	16µM

High-throughput results deposited in PubChem BioAssay by National Center for Advancing Translational Sciences (NCATS).
